What all share (experiment): DAPPL (digital affinity profiling via proximity ligation, sequencing); 10 mM Tris-HCl pH 7.5, 50 mM NaCl, 1 mM DTT, 4% glycerol, room temperature, 30 min; GST-TFs on glutathione beads, 16-mer random dsDNA library, 0.1% formaldehyde crosslink after washing; high values mean tight binding
Holding throughout (settings): protein: recombinant; tags: N-terminal GST; dsDNA, one strand shown

One experiment deals with T1, FLI1 (Homo sapiens, UniProt Q01543 1-452).
T1 sequence: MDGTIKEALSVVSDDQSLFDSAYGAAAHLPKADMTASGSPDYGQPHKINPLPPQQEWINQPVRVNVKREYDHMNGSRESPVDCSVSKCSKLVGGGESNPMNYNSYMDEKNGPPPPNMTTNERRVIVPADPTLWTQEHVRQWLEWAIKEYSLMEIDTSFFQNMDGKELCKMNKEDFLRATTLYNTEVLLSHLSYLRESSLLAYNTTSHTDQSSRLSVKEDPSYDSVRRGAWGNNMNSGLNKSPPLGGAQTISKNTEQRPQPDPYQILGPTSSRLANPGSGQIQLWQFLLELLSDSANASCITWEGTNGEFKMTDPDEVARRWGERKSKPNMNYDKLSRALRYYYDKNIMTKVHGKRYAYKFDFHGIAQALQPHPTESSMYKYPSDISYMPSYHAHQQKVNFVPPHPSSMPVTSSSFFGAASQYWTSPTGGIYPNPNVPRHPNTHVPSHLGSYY
The method in brief: (§1)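 Human transcription factors fused to GST were expressed in yeast, captured on glutathione beads, given DNA barcodes and pooled with a GST-only negative control. Pools were incubated with 200 nmole of a 16-mer random double-stranded DNA library in Tris/NaCl/DTT/glycerol buffer at room temperature for 30 min. They were then washed, crosslinked with 0.1% formaldehyde, proximity-ligated (BsaI/T4 ligase, 1 h, 37 °C), PCR-amplified and sequenced on an Illumina NextSeq500. Binding signal is each 6-mer's read frequency for a factor divided by its frequency for the GST control.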

A further experiment concerns the target T2, ELK1 (Homo sapiens, UniProt P19419 1-428).
T2 sequence: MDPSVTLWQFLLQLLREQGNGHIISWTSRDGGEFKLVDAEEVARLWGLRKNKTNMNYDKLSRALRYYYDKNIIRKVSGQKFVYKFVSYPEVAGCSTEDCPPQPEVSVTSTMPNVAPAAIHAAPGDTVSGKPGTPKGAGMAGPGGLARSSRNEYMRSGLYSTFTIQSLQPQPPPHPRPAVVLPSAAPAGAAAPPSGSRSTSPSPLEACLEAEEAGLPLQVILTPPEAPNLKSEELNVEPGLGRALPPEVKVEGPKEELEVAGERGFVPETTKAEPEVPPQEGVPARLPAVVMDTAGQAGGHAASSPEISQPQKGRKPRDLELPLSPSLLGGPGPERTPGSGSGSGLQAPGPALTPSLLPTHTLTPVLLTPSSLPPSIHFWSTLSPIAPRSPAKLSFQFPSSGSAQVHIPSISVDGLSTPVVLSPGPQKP
The method in brief: as §1

The next experiment concerns the target T3, GABPA (Homo sapiens, UniProt Q06546 1-454).
T3 sequence: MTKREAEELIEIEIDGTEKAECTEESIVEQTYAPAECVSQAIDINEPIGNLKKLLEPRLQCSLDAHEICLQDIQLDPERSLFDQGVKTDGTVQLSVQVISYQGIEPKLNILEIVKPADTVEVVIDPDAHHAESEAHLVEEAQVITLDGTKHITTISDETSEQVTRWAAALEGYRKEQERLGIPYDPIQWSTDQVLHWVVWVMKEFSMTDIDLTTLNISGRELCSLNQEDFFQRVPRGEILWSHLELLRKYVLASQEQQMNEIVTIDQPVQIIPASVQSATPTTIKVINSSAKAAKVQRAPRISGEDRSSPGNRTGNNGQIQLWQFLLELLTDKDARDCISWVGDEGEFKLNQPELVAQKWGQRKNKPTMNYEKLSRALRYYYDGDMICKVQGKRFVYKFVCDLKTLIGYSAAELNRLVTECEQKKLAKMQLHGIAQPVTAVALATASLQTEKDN
The method in brief:
as §1

In a further experiment the target is T4, ERG (Homo sapiens, UniProt P11308 1-479).
T4 sequence: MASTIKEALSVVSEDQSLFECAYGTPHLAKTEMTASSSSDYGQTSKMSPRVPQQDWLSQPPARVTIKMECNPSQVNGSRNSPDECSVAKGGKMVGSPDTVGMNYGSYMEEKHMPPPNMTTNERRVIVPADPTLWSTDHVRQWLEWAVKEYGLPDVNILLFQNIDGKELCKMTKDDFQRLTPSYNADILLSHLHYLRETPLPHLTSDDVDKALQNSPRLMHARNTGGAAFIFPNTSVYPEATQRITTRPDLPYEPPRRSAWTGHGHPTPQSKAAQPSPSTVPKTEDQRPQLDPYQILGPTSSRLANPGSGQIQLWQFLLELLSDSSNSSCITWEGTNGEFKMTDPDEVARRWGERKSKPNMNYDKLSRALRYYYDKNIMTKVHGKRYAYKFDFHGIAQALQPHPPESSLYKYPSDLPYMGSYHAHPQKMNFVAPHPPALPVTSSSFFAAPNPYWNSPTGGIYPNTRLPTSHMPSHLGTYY
The method in brief:
as §1

A further experiment has as its target ELF1 (Homo sapiens, UniProt P32519 1-619). In short, it runs like this:
as §1

In the next experiment the target is T5, EHF (Homo sapiens, UniProt Q9NZC4 1-300).
T5 sequence: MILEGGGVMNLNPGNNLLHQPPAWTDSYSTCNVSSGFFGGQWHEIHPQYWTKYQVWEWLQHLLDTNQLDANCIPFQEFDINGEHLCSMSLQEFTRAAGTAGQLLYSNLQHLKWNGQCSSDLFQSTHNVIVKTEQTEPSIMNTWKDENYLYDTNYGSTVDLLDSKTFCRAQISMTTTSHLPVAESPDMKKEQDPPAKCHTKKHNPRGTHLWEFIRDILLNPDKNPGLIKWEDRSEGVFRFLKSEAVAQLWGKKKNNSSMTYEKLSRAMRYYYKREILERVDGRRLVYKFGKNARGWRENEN
The method in brief: as §1

A further experiment deals with SPI1 (Homo sapiens, UniProt P17947 1-270). The method in brief: as §1
The target of the next experiment is SPIB (Homo sapiens, UniProt Q01892 1-262). The method in brief:
as §1

A further experiment has as its target T6, ELK3 (Homo sapiens, UniProt P41970 1-407).
T6 sequence: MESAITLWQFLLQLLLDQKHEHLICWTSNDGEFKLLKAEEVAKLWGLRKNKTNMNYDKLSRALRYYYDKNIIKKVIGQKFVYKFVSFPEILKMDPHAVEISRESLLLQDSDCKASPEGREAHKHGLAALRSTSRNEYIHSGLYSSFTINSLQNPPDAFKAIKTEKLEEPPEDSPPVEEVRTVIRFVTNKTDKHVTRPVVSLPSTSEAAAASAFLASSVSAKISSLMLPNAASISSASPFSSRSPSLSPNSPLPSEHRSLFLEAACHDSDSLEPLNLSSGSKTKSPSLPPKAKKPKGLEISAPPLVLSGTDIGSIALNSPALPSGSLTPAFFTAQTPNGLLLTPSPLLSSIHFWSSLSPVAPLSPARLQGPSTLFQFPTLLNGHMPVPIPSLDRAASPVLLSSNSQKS
The method in brief:
as §1

SPIB, sequence (Q01892 whole entry): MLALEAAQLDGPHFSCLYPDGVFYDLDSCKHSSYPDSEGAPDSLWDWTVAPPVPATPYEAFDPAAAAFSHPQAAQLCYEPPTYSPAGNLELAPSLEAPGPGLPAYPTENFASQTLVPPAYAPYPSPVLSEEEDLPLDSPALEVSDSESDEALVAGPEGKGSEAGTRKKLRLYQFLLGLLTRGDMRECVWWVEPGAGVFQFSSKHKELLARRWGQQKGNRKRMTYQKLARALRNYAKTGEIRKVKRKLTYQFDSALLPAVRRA
ELF1, sequence (P32519 whole entry): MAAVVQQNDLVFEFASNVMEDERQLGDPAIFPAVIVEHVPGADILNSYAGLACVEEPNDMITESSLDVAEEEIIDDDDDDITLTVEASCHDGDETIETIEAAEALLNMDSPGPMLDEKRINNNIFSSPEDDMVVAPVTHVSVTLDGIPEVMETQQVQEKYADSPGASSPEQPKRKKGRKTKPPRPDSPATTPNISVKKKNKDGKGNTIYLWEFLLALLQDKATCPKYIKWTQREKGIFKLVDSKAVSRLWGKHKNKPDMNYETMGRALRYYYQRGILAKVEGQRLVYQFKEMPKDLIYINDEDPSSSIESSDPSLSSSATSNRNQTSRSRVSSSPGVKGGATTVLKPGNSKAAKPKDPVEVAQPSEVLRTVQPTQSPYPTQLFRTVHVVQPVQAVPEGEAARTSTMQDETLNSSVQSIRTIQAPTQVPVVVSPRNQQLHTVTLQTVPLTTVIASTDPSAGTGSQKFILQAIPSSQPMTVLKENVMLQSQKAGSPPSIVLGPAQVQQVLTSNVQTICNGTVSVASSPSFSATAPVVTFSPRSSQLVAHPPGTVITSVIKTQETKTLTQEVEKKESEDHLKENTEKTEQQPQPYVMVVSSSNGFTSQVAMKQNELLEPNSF

As to TAAATG, the binding signal is 1.22 fold enrichment (6-mer frequency, TF over GST control) with FLI1; 1.21 fold enrichment (6-mer frequency, TF over GST control) with ELK1; 1.34 fold enrichment (6-mer frequency, TF over GST control) with GABPA; 1.27 fold enrichment (6-mer frequency, TF over GST control) with ERG; 1.34 fold enrichment (6-mer frequency, TF over GST control) with ELF1; 1.27 fold enrichment (6-mer frequency, TF over GST control) with EHF. The binding signal is 1.36 fold enrichment (6-mer frequency, TF over GST control) with SPI1; 1.35 fold enrichment (6-mer frequency, TF over GST control) in the experiment with SPIB; 1.29 fold enrichment (6-mer frequency, TF over GST control) with ELK3.
In the case of ATTCTC, the binding signal with FLI1 was 1.35 fold enrichment (6-mer frequency, TF over GST control); with ELK1, 1.27 fold enrichment (6-mer frequency, TF over GST control); with GABPA, 1.32 fold enrichment (6-mer frequency, TF over GST control); with ERG, 1.25 fold enrichment (6-mer frequency, TF over GST control); with ELF1, 1.24 fold enrichment (6-mer frequency, TF over GST control); in the experiment with EHF, 1.27 fold enrichment (6-mer frequency, TF over GST control). For the same sequence, the binding signal with SPI1 is 1.27 fold enrichment (6-mer frequency, TF over GST control); in the experiment with SPIB, 1.32 fold enrichment (6-mer frequency, TF over GST control); in the experiment with ELK3, 1.42 fold enrichment (6-mer frequency, TF over GST control).
Take CTACGG: the binding signal is 1.19 fold enrichment (6-mer frequency, TF over GST control) in the experiment with FLI1; 1.27 fold enrichment (6-mer frequency, TF over GST control) with ELK1; 1.22 fold enrichment (6-mer frequency, TF over GST control) in the experiment with GABPA; 1.21 fold enrichment (6-mer frequency, TF over GST control) with ERG; 1.29 fold enrichment (6-mer frequency, TF over GST control) in the experiment with ELF1; 1.31 fold enrichment (6-mer frequency, TF over GST control) with EHF. Further, the binding signal is 1.24 fold enrichment (6-mer frequency, TF over GST control) in the experiment with SPI1; 1.28 fold enrichment (6-mer frequency, TF over GST control) with SPIB; 1.24 fold enrichment (6-mer frequency, TF over GST control) with ELK3.
On to TCCCAT, for which the binding signal with FLI1 is 1.36 fold enrichment (6-mer frequency, TF over GST control); in the experiment with ELK1, 1.37 fold enrichment (6-mer frequency, TF over GST control); with GABPA it was 1.51 fold enrichment (6-mer frequency, TF over GST control); with ERG, 1.45 fold enrichment (6-mer frequency, TF over GST control); with ELF1 it was 1.44 fold enrichment (6-mer frequency, TF over GST control); with EHF, 1.43 fold enrichment (6-mer frequency, TF over GST control). The binding signal with SPI1 was 1.28 fold enrichment (6-mer frequency, TF over GST control); with SPIB it was 1.48 fold enrichment (6-mer frequency, TF over GST control); in the experiment with ELK3 it was 1.47 fold enrichment (6-mer frequency, TF over GST control).
Consider TTCAAT, for which the binding signal with FLI1 was 1.33 fold enrichment (6-mer frequency, TF over GST control); in the experiment with ELK1, 1.42 fold enrichment (6-mer frequency, TF over GST control); with GABPA, 1.42 fold enrichment (6-mer frequency, TF over GST control); in the experiment with ERG, 1.41 fold enrichment (6-mer frequency, TF over GST control); with ELF1, 1.37 fold enrichment (6-mer frequency, TF over GST control); in the experiment with EHF it was 1.34 fold enrichment (6-mer frequency, TF over GST control). Further, the binding signal is 1.38 fold enrichment (6-mer frequency, TF over GST control) with SPI1; 1.36 fold enrichment (6-mer frequency, TF over GST control) with SPIB; 1.26 fold enrichment (6-mer frequency, TF over GST control) in the experiment with ELK3.
Regarding ATAACT, the binding signal with FLI1 is 1.23 fold enrichment (6-mer frequency, TF over GST control); in the experiment with ELK1 it was 1.21 fold enrichment (6-mer frequency, TF over GST control); with GABPA, 1.29 fold enrichment (6-mer frequency, TF over GST control); with ERG it was 1.22 fold enrichment (6-mer frequency, TF over GST control); in the experiment with ELF1 it was 1.32 fold enrichment (6-mer frequency, TF over GST control); with EHF, 1.24 fold enrichment (6-mer frequency, TF over GST control). The binding signal in the experiment with SPI1 is 1.22 fold enrichment (6-mer frequency, TF over GST control); with SPIB it was 1.36 fold enrichment (6-mer frequency, TF over GST control); with ELK3, 1.22 fold enrichment (6-mer frequency, TF over GST control).
CGTTAA: the binding signal with FLI1 was 1.12 fold enrichment (6-mer frequency, TF over GST control); in the experiment with ELK1 it was 1.17 fold enrichment (6-mer frequency, TF over GST control); with GABPA, 1.11 fold enrichment (6-mer frequency, TF over GST control); with ERG, 1.17 fold enrichment (6-mer frequency, TF over GST control); with ELF1, 1.14 fold enrichment (6-mer frequency, TF over GST control); with EHF it was 1.1 fold enrichment (6-mer frequency, TF over GST control). Moreover, the binding signal with SPI1 is 1.1 fold enrichment (6-mer frequency, TF over GST control); with SPIB, 1.13 fold enrichment (6-mer frequency, TF over GST control); with ELK3, 1.21 fold enrichment (6-mer frequency, TF over GST control).
As for TAGTTT, the binding signal with FLI1 is 1.23 fold enrichment (6-mer frequency, TF over GST control); with ELK1 it was 1.19 fold enrichment (6-mer frequency, TF over GST control); in the experiment with GABPA, 1.25 fold enrichment (6-mer frequency, TF over GST control); with ERG, 1.14 fold enrichment (6-mer frequency, TF over GST control); with ELF1, 1.22 fold enrichment (6-mer frequency, TF over GST control); with EHF it was 1.21 fold enrichment (6-mer frequency, TF over GST control). Moreover, the binding signal with SPI1 is 1.12 fold enrichment (6-mer frequency, TF over GST control); with SPIB, 1.13 fold enrichment (6-mer frequency, TF over GST control); with ELK3 it was 1.23 fold enrichment (6-mer frequency, TF over GST control).
